Assay results published in PubChem BioAssay (NCATS).
Results filed as inconclusive are left out. The source made the active and inactive calls. Calls follow the shape of the dose curve; as a rule, active = well fitted inhibition curve with a large enough effect; inconclusive = small, poorly fitted or top-dose-only effect; inactive = no such curve, though single readings can be large or run the other way.

Experiment: qHTS assay to identify inhibitors of the type 1 interferon - major histocompatibility complex class I in skeletal muscle: Counter screen cell viability and HiBit confirmation (AID 1347412); also: nearly all actives have a fitted effect of over 60% in size
Conditions: iHSKM muscle cells + IFN-b, HiBiT or CellTiter-Glo, 24 h; Viability; at 45.9 µM (top of the series)
How it was run: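 Human myoblast knock-in line, 4.0 ng/ml IFN-beta stimulation, 24 h compound treatment. Endpoints: HiBiT lytic luminescence (HLA-B level) and CellTiter Glo (ATP). Dosing 12 concentrations, 3-fold steps, 46 uM highest final.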
% is scaled to controls: 0 for no effect and ±100 for the full control effect.

SMILES | activity change, negative = inhibition
CC(C)CNc1ccnc(NCc2csc(-c3ccccc3)n2)n1 | -28.7% (inactive)
NC1(C(=O)N[C@@H](CCO)c2ccc(Cl)cc2)CCN(c2ncnc3[nH]ccc23)CC1 | -19.1% (inactive)
Fc1ccc(CNc2ncnc3ccc(F)cc23)cc1 | 2.98% (inactive)
NS(=O)(=O)c1ccc(Nc2nc(OCC3CCCCC3)c3[nH]cnc3n2)cc1 | -13.9% (inactive)
